# In PubChem BioAssay (EPA / NIEHS):
# Calls of active or inactive are those of the source. The calls were made as follows: active = hit-call score of the fitted dose curve at least 0.9, where 1 is the maximum; inactive = score below 0.9.
# Experiment: CCTE_Simmons_MITO_inhib_resp_rate: CCTE's HepG2 Seahorse XF Respirometric Screening Assay at Inhibited Respiratory State [full ETC block], Simmons Lab (AID 2284006)
# Conditions: actives raise or lower the signal
# Description: CCTE_Simmons_MITO is cell-based, respirometric assay using HepG2 cells and a Seahorse XF Analyzer to measure oxygen consumption rates over four temporal phases spanning a total of 72 minutes: pre-injection (pre-treatment), basal (following test compound injection), maximal (following FCCP uncoupler injection), and inhibited (following rotenone/antimycin A injection)CCTE_Simmons_MITO_inhib_resp_rate is one of 4 assay components calculated from the CCTE_Simmons_MITO assay. It is designed to make measurements of inhibited respiration using a form of respirometric reporter, as detected with […] signals by Seahorse XF96 technology. Data from the assay component CCTE_Simmons_MITO_inhib_resp_rate was analyzed at the endpoint, CCTE_Simmons_MITO_inhib_resp_rate_OCR, with bidirectional fitting relative to DMSO as the negative control and baseline of activity. Using a type of respirometric reporter, measures of inhibited respiration for gain or loss-of-signal activity can be used to understand cellular oxygen consumption as it relates to cellular respiration. To generalize the intended target to other relatable targets, this assay endpoint is annotated to the mitochondria intended target family, where the subfamily is respiration.
# Test chemicals were administered as a titrated series of 7 concentrations from 125 nM up to 100 uM [final] prior to kinetic endpoint detection at 6 minute intervals [3 min mix followed by 3 minutes measure] for 72 minutes. Three biological replicates of technical singles were run for every chemical concentration tested. Dimethylsulfoxide [DMSO] was used as the vehicle control. The electron transport chain inhibitor fenpyroximate was used as the positive control for decreased basal respiration and was administered as a titrated series of 6 concentrations from 250 nM up to 2.75 uM [final] with technical triplicates for the top concentration only. The uncoupler 2,4-dintirophenol was used as the positive control for increased basal respiration and was administered as a titrated series of 6 concentrations from 938 nM up to 40 uM [final] with technical triplicates for the top concentration only. A Seahorse XF Analzyer is required to measure the response.
SMILES,outcome,AC50
FC(F)C(F)(F)OCC(Cn1cncn1)c1ccc(Cl)cc1Cl (stereo not drawn),inactive,–
CON=C(C(=O)OC)c1ccccc1CON=C(C)c1cccc(C(F)(F)F)c1,–,14.8 µM (active)
CSC1=N[C@@](C)(c2ccccc2)C(=O)N1Nc1ccccc1,inactive,–
CCc1cccc(CC)c1N(COC)C(=O)CCl,inactive,–
CC(C)N(C(=O)SCC(Cl)=C(Cl)Cl)C(C)C,inactive,–
CCC(=O)Nc1ccc(Cl)c(Cl)c1,inactive,–
O=C(O)c1cc(Oc2ccc(C(F)(F)F)cc2Cl)ccc1[N+](=O)[O-],inactive,–
CCCOCC(=Nc1ccc(Cl)cc1C(F)(F)F)n1ccnc1,inactive,–
CC(COc1ccc(Oc2ccccc2)cc1)Oc1ccccn1 (stereo not drawn),inactive,–
C=C(C)[C@H]1Cc2c(ccc3c2O[C@@H]2COc4cc(OC)c(OC)cc4[C@@H]2C3=O)O1,–,0.0842 µM (active)
CCOP(=S)(OCC)SCCSCC,inactive,–
CC(C)=CC1C(C(=O)OCN2C(=O)C3=C(CCCC3)C2=O)C1(C)C (stereo not drawn),inactive,–
COP(=O)(OC)OC(Br)C(Cl)(Cl)Br (stereo not drawn),inactive,–
CC(C1CC1)C(O)(Cn1cncn1)c1ccc(Cl)cc1 (stereo not drawn),inactive,–
CCOP(=S)(Oc1cnc(C(C)(C)C)nc1)OC(C)C (stereo not drawn),inactive,–
C#CCC1=C(C)C(OC(=O)C2C(C=C(C)C)C2(C)C)CC1=O (stereo not drawn),inactive,–
CCC(CC)Nc1c([N+](=O)[O-])cc(C)c(C)c1[N+](=O)[O-],inactive,–
CCc1cccc(C)c1N(C(=O)CCl)C(C)COC (stereo not drawn),inactive,–
CCOP(=O)(NC(C)C)Oc1ccc(SC)c(C)c1 (stereo not drawn),inactive,–
CC1(C(=O)Nc2ccc(O)c(Cl)c2Cl)CCCCC1,inactive,–
CCCCOC(=O)[C@@H](C)Oc1ccc(Oc2ccc(C#N)cc2F)cc1,inactive,–
CCCSP(=O)(OCC)Oc1ccc(Br)cc1Cl (stereo not drawn),inactive,–
CN(C)[C@@H]1C(=O)C(C(N)=O)=C(O)[C@@]2(O)C(=O)C3=C(O)c4c(O)cccc4[C@@](C)(O)[C@H]3[C@H](O)[C@@H]12,inactive,–
CCCSP(=O)(OCC)SCCC,inactive,–
N#CSCSC#N,inactive,–
O=[N+]([O-])c1cc(C(F)(F)F)c(Cl)c([N+](=O)[O-])c1Nc1ncc(C(F)(F)F)cc1Cl,inactive,–
CC[C@H](C)[C@H]1O[C@]2(C=C[C@@H]1C)C[C@@H]1C[C@@H](C/C=C(\C)[C@@H](O[C@H]3C[C@H](OC)[C@@H](O[C@H]4C[C@H](OC)[C@@H](NC)[C@H](C)O4)[C@H](C)O3)[C@@H](C)/C=C/C=C3\CO[C@@H]4[C@H](O)C(C)=C[C@@H](C(=O)O1)[C@]34O)O2,–,84.7 µM (active)
C[Si](Cn1cncn1)(c1ccc(F)cc1)c1ccc(F)cc1,inactive,–
